As usually defined, the AC50 is the concentration at which the activity in the assay is half-maximal.

Among all 16,000 compounds or so, about 5,100 (32%) were called active. Another 25% or so got no clear call; they are omitted. The list shows a part of the results. Unmarked numbers belong to inactive results. Calls follow the shape of the dose curve; as a rule, active = well fitted curve in the direction sought with a large enough effect; inconclusive = small, poorly fitted or top-dose-only effect, or effect the other way; inactive = no such curve, though single readings can be large or run the other way.

The record followed here is PubChem BioAssay AID1851 (National Center for Advancing Translational Sciences (NCATS), 2009).
% is scaled to controls: 0 for no effect and ±100 for the full control effect.

Chain of Cytochrome P450 3A4 (Homo sapiens) (P08684 whole entry, looked up): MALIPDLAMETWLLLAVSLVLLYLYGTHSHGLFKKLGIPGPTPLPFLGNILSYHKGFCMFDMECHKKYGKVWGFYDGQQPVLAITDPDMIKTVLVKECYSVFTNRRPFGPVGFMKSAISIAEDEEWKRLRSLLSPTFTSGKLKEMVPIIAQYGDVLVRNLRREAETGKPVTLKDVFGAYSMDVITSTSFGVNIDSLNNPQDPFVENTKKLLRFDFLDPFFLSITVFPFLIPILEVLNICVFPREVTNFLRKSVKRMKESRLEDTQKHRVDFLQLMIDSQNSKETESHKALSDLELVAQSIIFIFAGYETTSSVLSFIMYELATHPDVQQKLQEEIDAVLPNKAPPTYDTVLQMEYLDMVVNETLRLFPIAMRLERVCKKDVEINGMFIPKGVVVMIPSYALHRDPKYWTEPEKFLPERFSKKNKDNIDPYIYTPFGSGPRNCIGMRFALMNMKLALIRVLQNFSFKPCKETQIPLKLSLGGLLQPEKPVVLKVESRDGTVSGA

The assay concerns the target Cytochrome P450 3A4 (Homo sapiens) (UniProt P08684). The experiment in a line: Cytochrome panel assay with activity outcomes. The following applies: recombinant CYP, pro-luciferin dealkylation, luminescence, p450-cyp3a4; series mostly up to 57.1 µM; activity, negative = inhibition: at the top concentration.
For the compound `CCOC(=O)c1nnn(-c2nonc2N)c1-c1ccc(C)cc1`, the activity, negative = inhibition is -14.1% [at 2.29 µM].
In the case of `CCn1c(=O)[nH]c2cc(Cl)c(Cl)cc21`, the AC50 was 12.6 µM (active).
In the case of `CC1=C(C(=O)Nc2ccccc2)C(c2ccco2)NC(=S)N1` (centres undefined), the activity, negative = inhibition is 0.933% [at 2.29 µM].
`O=C(O)[C@@H](O)c1ccc(F)cc1`: the activity, negative = inhibition is -5.47% [at 11.4 µM].
Consider `N#CC1=C(SCC(N)=O)NC2=C(C(=O)c3ccccc32)C1c1ccc(Cl)cc1` (centres undefined), for which the AC50 is 10 µM (active).
Regarding `Cn1cccc1C(=O)N1CCC2(CC1)CN(c1ccncc1)C2`, the “activity, negative = inhibition” value is -15.8%.
The same measure, in the same setting: to `Nc1nc(-c2ccc3ccccc3c2)cc(-c2cc(-c3ccc4ccccc4c3)nc(N)n2)n1` belongs -3.3% [at 11.4 µM]; to `N#CCCn1c(=O)c(-c2ccc(F)cc2)nc2cnc(N3CCOCC3)nc21`, -13%.
In the case of `COC(=O)C/C=C\[C@@H](C)[C@@H](/C=N\OC[C@@H]1O[C@H](c2ccccc2)C=C[C@@H]1Oc1ccc(OC)cc1)NS(=O)(=O)c1ccc(C)cc1`, the concentration at half-maximal activity (AC50) was 5.01 µM (active).
On the same count and under the same terms, to `CN(CCc1ccccn1)c1ccc2c(c1)C(=O)c1ccccc1-2` belongs 3.16 µM (active); to `O=C(CSCc1ccccc1Cl)NNC(=S)Nc1ccccc1`, 4.47 µM (active).
Consider `CCCN(/C=N/c1sc2c(c1C#N)CCCCC2)CCC`, for which the AC50 is 7.94 µM (active).
The same measure, in the same setting: for `COc1ccccc1NC(=O)C(C/C=C(\C)Cl)C(C)=O` (centres undefined) the value was 14.1 µM (active); for `COC(=O)[C@@]1(Cc2ccccc2)[C@H]2c3cc(C(=O)N4CCCC4)n(Cc4ccc(OC)c(OC)c4)c3C[C@H]2CN1C(=O)c1ccccc1`, 1.26 µM (active).
Turning to `CN(C)C(=O)c1ccc(-c2cc(NCc3ccccc3)ncn2)cc1`, the “activity, negative = inhibition” value is -5.09%.
For the compound `Cc1ccc(CNC(=O)Cn2c(=O)oc3ccccc32)o1`, the activity, negative = inhibition was 1.22% [at 11.4 µM].
In the case of `CCc1ccc(N2CC(C(=O)N/N=C/c3cccc([N+](=O)[O-])c3)CC2=O)cc1` (centres undefined), the “activity, negative = inhibition” value was -50%.
Consider `O=C(Nc1cccc(-c2nc3ncccc3o2)c1)c1sc2cc(Cl)ccc2c1Cl`, for which the “activity, negative = inhibition” value is 0.466%.
With `CCOc1cc(S(=O)(=O)N(Cc2ccccc2)Cc2ccccc2)c(OCC)cc1-n1cnnn1`, the AC50 was 12.6 µM (active).
`CCC(=O)Nc1ccc(/C(C)=N\NS(=O)(=O)c2ccc(C)cc2)cc1`: the activity, negative = inhibition was -25.1% [at 2.29 µM].
For `Oc1c(Cl)cc(C(c2cc(Cl)c(O)c(Cl)c2)C(c2cc(Cl)c(O)c(Cl)c2)c2cc(Cl)c(O)c(Cl)c2)cc1Cl`, the activity, negative = inhibition is -26.2% [at 11.4 µM].
On the same count and under the same terms, for `O=C(Cc1ccccc1)N/N=C/C=C/c1cccc([N+](=O)[O-])c1` the value was -11.9%.
`O=C(Nc1ccc2nc(SCc3ccc(Cl)cc3)sc2c1)c1ccccc1C(=O)N1CCOCC1`: the AC50 is 7.94 µM (active).
As to `COC(=O)c1[nH]c2cc(OC)ccc2c1NC(=O)CCN1CCSCC1`, the activity, negative = inhibition is 1.53% [at 2.29 µM].
For `Cn1c(=O)c(-c2cccs2)nc2cnc(Oc3ccccc3)nc21`, the “activity, negative = inhibition” value is 7.32%.
Still for that read-out and setting: for `Cc1scc(C(=O)NNC(=S)NCC2CCCO2)c1C` (centres undefined) the value was -19.7%.
The same measure, in the same setting: to `O=c1cnc2cnc(Oc3cccc(Cl)c3)nc2n1C[C@H]1CCCO1` belongs -20.3%.
As to `c1cncc(-c2cncnc2NCc2cccs2)c1`, the AC50 is 2 µM (active).
Same read-out and setting: to `CN(C)C(=O)CCc1nc(-c2ccc(C(C)(C)C)cc2)no1` belongs “inactive”.
Still for that read-out and setting: for `Cc1ccc2nc(NC(=O)COC(=O)c3ccc(Br)o3)sc2c1` the value was 15.8 µM (active).
For the compound `O=C(CON1C(=O)c2ccccc2C1=O)c1ccccc1`, the activity, negative = inhibition is -17.5% [at 11.4 µM].
As for `COc1ccccc1CNc1cc(-c2ccoc2)ncn1`, the concentration at half-maximal activity (AC50) is 15.8 µM (active).
As to `COc1cc2c(cc1OC)CN(CC(=O)Nc1ccc3c(c1)OCO3)CC2`, the AC50 was 3.55 µM (active).
For the compound `Cc1cc(C=O)c(C)n1-c1ccc(N2CCCCC2)c([N+](=O)[O-])c1`, the “activity, negative = inhibition” value was -19.9%.
For `COc1ccc(Cc2nnc(NC(=O)c3ccco3)s2)cc1`, the “activity, negative = inhibition” value was 13.7%.
Regarding `c1cncc(CNc2ccnc(-c3ccc4c(c3)OCO4)n2)c1`, the AC50 is 1 µM (active).
As to `COc1cccc(OC)c1OCCCN1CCOCC1`, the “activity, negative = inhibition” value was -7.58%.
As to `COCC(=O)N1CCC2(CCCN(Cc3cc(C(F)(F)F)cc(C(F)(F)F)c3)C2)CC1`, the AC50 was 20 µM (active).
Same read-out and setting: to `Cc1noc(C)c1-c1cncnc1N(C)Cc1ccco1` belongs 3.16 µM (active); to `Cc1ccc(CNC(=O)[C@H]2C[C@@H]2[C@H](NP(=O)(c2ccccc2)c2ccccc2)c2ccccc2)c(F)c1F`, 0.316 µM (active).
The same measure, in the same setting: to `COc1ccc(S(=O)(=O)N2CCN(CC(=O)Nc3cccc(F)c3)CC2)cc1` belongs 7.94 µM (active).
For `O=C(Nc1cccc(NC(=O)N2CCN(c3ccccc3)CC2)c1)N1CCN(c2ccccc2)CC1`, the AC50 was 6.31 µM (active).
`CCOC(=O)N1CCN(C(=O)c2cccn3c(=O)c4cc(Cl)ccc4nc23)CC1`: the “activity, negative = inhibition” value is 6.16%.
In the case of `CCOc1cc2c(C)cc(=O)oc2cc1Cl`, the “activity, negative = inhibition” value was -19.3%.
As to `COc1cccc(Cn2c(=O)c(-c3cccs3)nc3cnc(OC)nc32)c1`, the AC50 was 3.98 µM (active).
For `COCCn1nc2cc(C(=O)NCC34CC5CC(CC(C5)C3)C4)ccc2c1OC`, the activity, negative = inhibition was -1.55% [at 2.29 µM].
Turning to `COc1cc(CNC(C)(C)CO)ccc1OCC(=O)Nc1ccc(Br)cc1`, the activity, negative = inhibition is 0.897% [at 2.29 µM].
The same measure, in the same setting: for `O=C(c1ccncc1)N1CCC2(CCN(Cc3nccs3)CC2)CC1` the value was -16.3%.
For `O=S(=O)(c1ccc(Cl)cc1)c1cnc(-c2cccnc2)nc1-c1ccccc1`, the concentration at half-maximal activity (AC50) was 8.91 µM (active).
In the case of `COC(=O)c1ccc(C(=O)OC)c(NC(=S)N2CCN(c3ccccc3)CC2)c1`, the AC50 was 7.94 µM (active).
Still for that read-out and setting: for `CCSC1=C(C#N)C2(CCCCC2)C(C#N)=C(N)N1` the value was 8.91 µM (active); for `CCN1CC=C2C(C#N)=C(N)C(C#N)(C#N)[C@H](c3ccoc3)[C@H]2C1`, 11.2 µM (active).
In the case of `Cc1cc(C)c(-c2cc([C@H](C)O/N=C\[C@@H](C)[C@H](OCc3ccccc3)C(C)C)on2)c(C)c1`, the activity, negative = inhibition is -37.1% [at 11.4 µM].
Consider `Cc1cnc(CNc2nc(-c3ccc4c(c3)OCO4)nc3ccccc23)cn1`, for which the AC50 was 0.794 µM (active).
Take `CCCC[C@@H]1C[C@H]1C(NC(=O)c1cccs1)c1ccc(C(F)(F)F)cc1` (some centres undefined): the AC50 is 3.16 µM (active).
`COc1cc([C@@H](O)CO)ccc1OS(=O)(=O)O`: the “activity, negative = inhibition” value was 2.06%.
As for `O=C(O)CSCCc1ccccc1`, the activity, negative = inhibition is 0.346% [at 11.4 µM].
Regarding `c1cn(-c2ncnc3ccc(-c4ccoc4)cc23)cn1`, the half-maximal activity concentration (AC50) was 0.631 µM (active).
On to `COc1ccccc1C1(CC(=O)Nc2nccs2)CCOC(C(C)C)C1` (centres undefined), for which the AC50 is 6.31 µM (active).
Same read-out and setting: for `COc1ccc(C(C(=O)NC2CCCCC2)N(C(=O)CCCC(=O)Nc2ccccn2)c2ccc3c(c2)OCCO3)cc1` (centres undefined) the value was 1.26 µM (active); for `CS(=O)(=O)Nc1cccc(-c2cncnc2NCc2cccnc2)c1`, 1 µM (active); for `Cc1cccc(C2NC(=O)c3c(sc(C)c3C)N2)c1O` (centres undefined), 12.6 µM (active).
Regarding `O=C(CSc1nnnn1C1CCCC1)Nc1ccc(F)cc1`, the AC50 was 14.1 µM (active).
Regarding `COc1ccc(/C=C(\C#N)C(N)=O)c(OC)c1`, the AC50 was 2.51 µM (active).
For `CCOC(=O)c1c(NC(=O)/C=C/c2ccc3c(c2)OCO3)sc(C)c1C`, the “activity, negative = inhibition” value was 18%.
As for `Clc1ccccc1-c1nc(NCc2cccs2)c2ccccc2n1`, the AC50 was 6.31 µM (active).
Consider `CC(CC(=O)O)(CC(=O)O)c1ccccc1`, for which the activity, negative = inhibition was 0.682% [at 11.4 µM].
For the compound `CC(C)Cn1cnc2c(Sc3c([N+](=O)[O-])ncn3C)nc(N)nc21`, the activity, negative = inhibition was -7.97% [at 11.4 µM].
Regarding `CN(C)C(=O)c1ccc(-c2nccc(NCc3cccs3)n2)cc1`, the AC50 was 25.1 µM (active).
`N#C/C(=C\N1CCNC1=S)C(=O)c1ccc2ccccc2c1`: the activity, negative = inhibition was -26% [at 11.4 µM].
Take `Cn1cc(C(=O)N/N=C/C(Br)=C\c2ccccc2)ccc1=O`: the “activity, negative = inhibition” value is -21.8%.
In the case of `O=C(CCCc1ccccn1)c1ccccc1`, the activity, negative = inhibition was -27.1% [at 11.4 µM].
Regarding `Cn1cccc1C(=O)N1CCC[C@@]2(CCN(c3ccccc3)C2)C1`, the AC50 is 10 µM (active).
Consider `COC(=O)c1sccc1-c1ccc(C(=O)Nc2cccnc2)o1`, for which the AC50 was 14.1 µM (active).
As to `COc1ccc(-n2c(=O)c(-c3cccc(C#N)c3)nc3cnc(N4CCNCC4)nc32)cc1`, the “activity, negative = inhibition” value was -26.2%.
Take `CN(C)N1C(N)=C(C#N)C(c2cccnc2)C2=C1CC(C)(C)CC2=O` (centres undefined): the AC50 is 2.24 µM (active).
Same read-out and setting: to `COc1ccc(C(=O)N2CCC3(CC2)CN(C(=O)Nc2ccccc2)C3)cc1` belongs “inactive”.
Regarding `Clc1ccc(C(c2nnnn2C2CCCC2)N2CCN(Cc3ccncc3)CC2)cc1` (centres undefined), the AC50 is 2 µM (active).
Take `Cc1ccc(C)c(-c2cc(C(=O)Nc3sc(C)c(C)c3C(N)=O)c3ccccc3n2)c1`: the AC50 is 2.82 µM (active).
Consider `COc1ccc2c(c1)CCCC21NC(=O)N(CC(N)=O)C1=O` (centres undefined), for which the “activity, negative = inhibition” value was -13.8%.
Still for that read-out and setting: for `O=C(O)c1c2ccccc2cc2ccccc12` the value was 0.0487%.
Regarding `NCCCCC(=O)O`, the “activity, negative = inhibition” value is -3.14%.
As for `O=C(O)[C@@H]1[C@@H]2C[C@@H]3[C@@H](OC(=O)[C@@H]31)[C@H]2Br`, the activity, negative = inhibition is -5.69% [at 11.4 µM].
On to `COC(=O)c1ccccc1Oc1c(F)c(F)nc(N2CCOCC2)c1F`, for which the “activity, negative = inhibition” value was -22.2%.
For the compound `O=C(C1CCCN(S(=O)(=O)c2cccc3nsnc23)C1)N1CC=C(c2ccccc2)CC1` (centres undefined), the AC50 is 6.31 µM (active).
In the case of `C/C(N)=C(/C#N)C(=O)CSc1nnc(COc2cc(C)ccc2C)o1`, the AC50 is 3.55 µM (active).
`O=C(CNC(=O)c1ccco1)OCc1c(F)cccc1Cl`: the activity, negative = inhibition was -10.2% [at 2.29 µM].
Take `Fc1ccc(Nc2ncnc3ccc(-c4ccoc4)cc23)cc1`: the AC50 was 15.8 µM (active).
As to `O=C1c2cccc3c(Cl)ccc(c23)C(=O)N1O`, the activity, negative = inhibition was -15% [at 11.4 µM].
On to `Cc1ccc(C(=O)N/C(=C\c2ccc(Br)cc2)c2nc(=S)[nH][nH]2)cc1`, for which the concentration at half-maximal activity (AC50) is 22.4 µM (active).
For the compound `CCOC(=O)c1c(NC(=O)c2c(Br)cnn2C)c(C#N)nn1-c1ccccc1`, the “activity, negative = inhibition” value is 15.3%.
Still for that read-out and setting: to `Nc1nc2c(nc(Br)n2[C@@H]2O[C@H]3COP(=O)(O)O[C@H]3[C@@H]2O)c(=O)[nH]1` belongs -11.4%.
Turning to `O=C(NCCc1ccccc1)c1noc2c1CCc1ccccc1-2`, the activity, negative = inhibition is -2.2% [at 2.29 µM].
The same measure, in the same setting: to `c1ccc(-c2nnn(CCN3CCCCC3)n2)cc1` belongs -9.98% [at 11.4 µM].
